# Laboratory results as given in ChEMBL document CHEMBL3988442, “University of Dundee, Small-Polar-MMV Screening Library” (2021).
# For some of these results: Entries with a potency or affinity are not part of this list.
# Key:
# Set-up in all cases: scale not given: direction of the effect not stated beside the values
# [1] = molecular target: Protein translocase subunit SecA (Escherichia coli (strain K12)) (UniProt P10408); test: Assay to Identify E. coli SecA ATPase Inhibitors; type: functional; settings: 30 µM
# Sequence of Protein translocase subunit SecA (Escherichia coli (strain K12)) (P10408 whole entry): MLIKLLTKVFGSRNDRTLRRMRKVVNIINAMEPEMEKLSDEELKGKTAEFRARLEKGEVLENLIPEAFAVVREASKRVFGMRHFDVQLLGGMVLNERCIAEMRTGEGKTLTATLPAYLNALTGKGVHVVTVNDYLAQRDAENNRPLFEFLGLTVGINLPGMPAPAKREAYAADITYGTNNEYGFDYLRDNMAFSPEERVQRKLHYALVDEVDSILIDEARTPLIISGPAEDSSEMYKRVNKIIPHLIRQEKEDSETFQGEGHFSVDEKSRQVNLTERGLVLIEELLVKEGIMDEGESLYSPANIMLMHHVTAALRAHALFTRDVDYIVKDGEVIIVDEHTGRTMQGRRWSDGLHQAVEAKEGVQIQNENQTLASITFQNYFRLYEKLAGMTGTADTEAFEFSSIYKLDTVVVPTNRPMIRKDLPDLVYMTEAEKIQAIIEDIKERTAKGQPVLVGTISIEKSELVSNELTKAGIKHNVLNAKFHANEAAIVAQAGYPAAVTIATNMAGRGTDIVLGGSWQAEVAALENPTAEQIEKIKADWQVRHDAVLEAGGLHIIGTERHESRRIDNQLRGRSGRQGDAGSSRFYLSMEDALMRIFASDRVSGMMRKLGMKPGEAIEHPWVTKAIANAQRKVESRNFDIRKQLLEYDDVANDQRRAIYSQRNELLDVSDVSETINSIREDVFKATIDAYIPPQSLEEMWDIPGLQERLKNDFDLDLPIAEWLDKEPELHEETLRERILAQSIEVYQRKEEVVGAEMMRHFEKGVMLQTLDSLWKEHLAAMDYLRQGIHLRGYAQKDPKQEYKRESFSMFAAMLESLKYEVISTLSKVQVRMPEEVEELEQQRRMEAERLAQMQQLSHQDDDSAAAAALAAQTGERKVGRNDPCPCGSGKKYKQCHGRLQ
# [2] = molecular target: T1, Ubiquitin-activating enzyme e1, putative (Leishmania donovani (strain BPK282A1)) (UniProt E9BSI1); test: Leishmania donovani Ubiquitin Activating Enzyme (LdE1); type: functional; settings: 30 µM
# T1 sequence (whole entry): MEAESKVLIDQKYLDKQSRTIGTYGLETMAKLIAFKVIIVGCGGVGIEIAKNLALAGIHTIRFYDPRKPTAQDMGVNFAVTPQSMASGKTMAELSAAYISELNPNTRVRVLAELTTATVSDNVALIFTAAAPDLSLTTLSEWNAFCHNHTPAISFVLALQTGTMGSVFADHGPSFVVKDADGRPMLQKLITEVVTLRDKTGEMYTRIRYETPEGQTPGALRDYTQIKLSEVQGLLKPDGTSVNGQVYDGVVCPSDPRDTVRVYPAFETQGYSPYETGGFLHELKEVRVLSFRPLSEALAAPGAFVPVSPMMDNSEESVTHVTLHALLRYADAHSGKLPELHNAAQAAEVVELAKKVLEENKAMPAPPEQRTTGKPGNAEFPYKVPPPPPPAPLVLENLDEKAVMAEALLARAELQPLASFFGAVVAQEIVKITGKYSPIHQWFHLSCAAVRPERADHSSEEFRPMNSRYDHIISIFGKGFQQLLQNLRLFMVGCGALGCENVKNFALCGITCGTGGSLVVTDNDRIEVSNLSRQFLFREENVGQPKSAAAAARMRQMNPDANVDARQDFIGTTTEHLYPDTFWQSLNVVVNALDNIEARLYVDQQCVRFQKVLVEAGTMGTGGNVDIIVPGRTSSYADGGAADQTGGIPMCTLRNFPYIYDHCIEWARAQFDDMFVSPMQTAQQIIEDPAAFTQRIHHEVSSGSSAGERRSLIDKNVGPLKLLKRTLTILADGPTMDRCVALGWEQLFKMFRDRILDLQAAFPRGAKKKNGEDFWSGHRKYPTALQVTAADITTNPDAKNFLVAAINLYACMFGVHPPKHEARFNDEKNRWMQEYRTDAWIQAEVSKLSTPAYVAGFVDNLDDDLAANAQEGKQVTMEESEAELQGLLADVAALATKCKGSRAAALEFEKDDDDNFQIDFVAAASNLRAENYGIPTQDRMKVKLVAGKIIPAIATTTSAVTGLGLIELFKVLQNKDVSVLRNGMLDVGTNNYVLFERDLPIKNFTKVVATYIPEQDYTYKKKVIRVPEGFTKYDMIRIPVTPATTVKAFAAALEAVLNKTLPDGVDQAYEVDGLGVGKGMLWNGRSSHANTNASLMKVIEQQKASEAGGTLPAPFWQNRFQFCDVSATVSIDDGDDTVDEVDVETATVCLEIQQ
# [3] = molecular target: AMP-activated protein kinase, AMPK (Homo sapiens) (UniProt P54646+O43741+P54619+Q9UGJ0+Q9Y478+Q13131+Q9UGI9); test: AMP-dependent Kinase enzyme assay. An in vitro enzyme assay that detects ADP turnover that is directly proportional to AMPK activity. This uses naive AMPK that is activated during the assay with MK-8722; type: functional; settings: 30 µM
# [4] = molecular target: Sialic acid-binding Ig-like lectin 9 (Homo sapiens) (UniProt Q9Y336); test: Hs-Siglec9 ALPHAscreen SOP 20170721; settings: 10 µM
# Sequence of Sialic acid-binding Ig-like lectin 9 (Homo sapiens) (Q9Y336 whole entry): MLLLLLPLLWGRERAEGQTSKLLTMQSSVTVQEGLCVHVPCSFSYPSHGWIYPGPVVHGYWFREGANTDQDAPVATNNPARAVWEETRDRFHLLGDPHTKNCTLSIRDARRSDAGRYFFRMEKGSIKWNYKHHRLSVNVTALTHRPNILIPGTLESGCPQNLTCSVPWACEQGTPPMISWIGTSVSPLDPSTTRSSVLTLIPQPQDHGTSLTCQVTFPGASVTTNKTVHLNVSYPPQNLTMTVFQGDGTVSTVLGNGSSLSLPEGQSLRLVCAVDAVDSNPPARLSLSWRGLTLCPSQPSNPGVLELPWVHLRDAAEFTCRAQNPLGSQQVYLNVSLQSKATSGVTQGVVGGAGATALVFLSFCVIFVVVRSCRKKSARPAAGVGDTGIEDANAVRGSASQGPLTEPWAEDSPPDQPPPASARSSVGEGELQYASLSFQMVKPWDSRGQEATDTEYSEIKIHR
# Trypanosoma cruzi = test: Trypanosoma cruzi phosphomannomutase and mannose-1-phosphate guanylyltransferase assay; type: functional; settings: 10 µM
# [5] = molecular target: T2, Arginase-2, mitochondrial (Homo sapiens) (UniProt P78540); test: in vitro enzyme assay to detect the production of urea directly proportional to the activity of Arginase II; type: functional; settings: 33.3 µM; note: in the data most compounds retested in dose-response had high values
# T2 sequence (whole entry): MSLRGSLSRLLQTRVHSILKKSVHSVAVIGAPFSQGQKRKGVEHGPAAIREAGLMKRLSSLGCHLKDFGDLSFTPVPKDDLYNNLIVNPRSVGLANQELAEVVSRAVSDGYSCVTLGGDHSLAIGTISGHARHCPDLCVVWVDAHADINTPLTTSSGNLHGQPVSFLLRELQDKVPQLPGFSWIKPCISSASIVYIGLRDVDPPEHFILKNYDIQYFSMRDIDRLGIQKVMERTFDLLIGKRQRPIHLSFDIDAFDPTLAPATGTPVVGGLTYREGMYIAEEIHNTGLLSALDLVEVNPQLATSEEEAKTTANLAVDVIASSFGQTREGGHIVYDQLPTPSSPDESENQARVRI
# [6] = molecular target: T3, Proteasome subunit beta (Trypanosoma cruzi) (UniProt O96673); test: Trypanosoma cruzi proteasome chymotrypsin-like activity (TcProtChymo) assay.; note: in the data most compounds retested in dose-response had high values; type: functional; settings: 9.37 µM
# T3 sequence (whole entry): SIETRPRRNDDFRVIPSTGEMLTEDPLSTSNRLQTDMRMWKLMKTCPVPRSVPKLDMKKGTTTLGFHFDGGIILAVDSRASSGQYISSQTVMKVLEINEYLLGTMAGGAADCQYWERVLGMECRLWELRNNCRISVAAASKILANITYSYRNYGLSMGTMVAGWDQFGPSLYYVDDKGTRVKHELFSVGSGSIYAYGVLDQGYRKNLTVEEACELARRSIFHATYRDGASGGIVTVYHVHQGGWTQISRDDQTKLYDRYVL
# Homo sapiens = species on record: Homo sapiens; test: To identify inhibition of the IFN signalling (Jak-Stat) pathway via expression of an eGFP reporter gene under the control of an IFN-stimulated response element (ISRE) containing MxA promoter.; type: functional; settings: 30 µM
# [7] = molecular target: T4, Tyrosyl-tRNA synthetase, putative (Trypanosoma cruzi (strain CL Brener)) (UniProt Q4DSP6); test: Trypanosoma cruzi tyrosyl tRNA synthetase (TcYRS) _High Tyrosine SOP; type: functional; settings: 30 µM; note: in the data most compounds retested in dose-response had high values
# T4 sequence (whole entry): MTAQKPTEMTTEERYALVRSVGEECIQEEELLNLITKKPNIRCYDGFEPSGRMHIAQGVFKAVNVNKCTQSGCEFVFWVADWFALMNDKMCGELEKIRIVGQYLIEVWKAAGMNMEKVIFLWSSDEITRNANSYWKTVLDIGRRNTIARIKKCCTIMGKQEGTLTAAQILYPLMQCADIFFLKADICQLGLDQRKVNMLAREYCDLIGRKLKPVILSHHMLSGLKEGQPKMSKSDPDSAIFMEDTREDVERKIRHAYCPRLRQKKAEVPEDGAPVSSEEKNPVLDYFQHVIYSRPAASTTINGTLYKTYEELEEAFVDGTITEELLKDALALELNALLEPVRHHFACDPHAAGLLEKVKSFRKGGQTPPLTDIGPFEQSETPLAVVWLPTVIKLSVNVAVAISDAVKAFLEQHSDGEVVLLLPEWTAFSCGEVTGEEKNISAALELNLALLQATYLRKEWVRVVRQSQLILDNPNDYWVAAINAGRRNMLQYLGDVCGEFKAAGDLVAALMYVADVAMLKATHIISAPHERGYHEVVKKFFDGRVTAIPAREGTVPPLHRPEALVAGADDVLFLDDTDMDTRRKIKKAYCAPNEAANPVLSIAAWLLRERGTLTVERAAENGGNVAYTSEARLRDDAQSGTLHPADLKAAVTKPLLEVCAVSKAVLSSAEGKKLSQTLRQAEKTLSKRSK
# [8] = molecular target: T4, Tyrosyl-tRNA synthetase, putative (Trypanosoma cruzi (strain CL Brener)); test: Trypanosoma cruzi tyrosyl tRNA synthetase (TcYRS) SOP; type: functional; settings: 30 µM
# [9] = molecular target: Chromo domain-containing protein 1 (Saccharomyces cerevisiae (strain ATCC 204508 / S288c) (Baker's yeast)) (UniProt P32657); test: ScCHD-1 Enzyme Inhibition Assay; type: functional; settings: 30 µM; note: in the data most compounds retested in dose-response had high values
# Sequence of Chromo domain-containing protein 1 (Saccharomyces cerevisiae (strain ATCC 204508 / S288c) (Baker's yeast)) (P32657 whole entry, the tested form may be a part): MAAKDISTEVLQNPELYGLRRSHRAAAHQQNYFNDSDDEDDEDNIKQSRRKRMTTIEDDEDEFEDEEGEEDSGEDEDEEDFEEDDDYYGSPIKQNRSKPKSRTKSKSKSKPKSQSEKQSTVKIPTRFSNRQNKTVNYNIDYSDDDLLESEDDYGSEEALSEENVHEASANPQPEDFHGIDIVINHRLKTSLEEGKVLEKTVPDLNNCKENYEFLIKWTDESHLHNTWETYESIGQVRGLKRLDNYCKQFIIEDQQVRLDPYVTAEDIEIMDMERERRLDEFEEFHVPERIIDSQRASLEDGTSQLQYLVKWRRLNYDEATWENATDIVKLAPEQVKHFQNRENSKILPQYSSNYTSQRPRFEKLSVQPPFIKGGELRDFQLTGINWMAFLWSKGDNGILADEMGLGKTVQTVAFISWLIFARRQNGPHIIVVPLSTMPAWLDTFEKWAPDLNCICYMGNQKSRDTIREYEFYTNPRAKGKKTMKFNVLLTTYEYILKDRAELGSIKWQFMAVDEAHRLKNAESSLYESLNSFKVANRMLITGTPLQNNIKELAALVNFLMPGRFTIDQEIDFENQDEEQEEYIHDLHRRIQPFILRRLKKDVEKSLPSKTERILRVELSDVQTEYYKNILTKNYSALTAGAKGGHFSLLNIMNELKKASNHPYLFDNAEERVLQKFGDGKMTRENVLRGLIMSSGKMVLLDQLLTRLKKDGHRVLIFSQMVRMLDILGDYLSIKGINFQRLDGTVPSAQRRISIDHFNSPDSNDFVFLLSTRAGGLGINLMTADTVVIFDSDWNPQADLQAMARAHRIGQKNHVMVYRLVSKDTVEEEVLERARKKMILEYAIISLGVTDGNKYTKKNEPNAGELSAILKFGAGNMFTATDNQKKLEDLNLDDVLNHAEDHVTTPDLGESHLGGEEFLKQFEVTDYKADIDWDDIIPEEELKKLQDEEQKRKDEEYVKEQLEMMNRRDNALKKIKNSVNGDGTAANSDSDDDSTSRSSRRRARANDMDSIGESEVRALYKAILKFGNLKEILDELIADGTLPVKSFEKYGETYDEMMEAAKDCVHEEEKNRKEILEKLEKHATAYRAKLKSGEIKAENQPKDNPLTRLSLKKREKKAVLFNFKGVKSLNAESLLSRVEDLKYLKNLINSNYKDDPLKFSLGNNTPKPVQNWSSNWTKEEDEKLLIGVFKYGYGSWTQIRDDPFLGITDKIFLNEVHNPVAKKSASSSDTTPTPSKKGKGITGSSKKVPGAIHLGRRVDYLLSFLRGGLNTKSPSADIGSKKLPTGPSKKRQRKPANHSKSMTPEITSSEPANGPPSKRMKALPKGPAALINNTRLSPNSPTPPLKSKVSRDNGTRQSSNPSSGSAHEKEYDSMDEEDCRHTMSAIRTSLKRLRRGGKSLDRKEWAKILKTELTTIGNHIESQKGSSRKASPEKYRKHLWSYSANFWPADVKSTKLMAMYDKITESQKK
Compound,Percent Effect [1] [%],Percent Effect [2] [%],Percent Effect [3] [%],Percent Effect [4] [%],Percent Effect (Trypanosoma cruzi) [%],Percent Effect [5] [%],Percent Effect [6] [%],Percent Effect (Homo sapiens) [%],Percent Effect [7] [%],Percent Effect [8] [%],Percent Effect [9] [%]
Cc1nc(C)n(CC2CCCN(Cc3ccc(C(N)=O)cc3)C2)n1 (stereo not given),-2.97,5.2,2.61,-0.0393,-0.294,-3.58,5.58,5.79,4.76,11.8,-14.8
Cc1nc(C)n(C2CCCN(C(=O)CCCn3ccnc3)C2)n1 (stereo not given),-8.21,0,0.109,0.244,-3.91,2.92,10.4,5.38,4.95,3.66,-1.65
Cc1nccn1C1CCCN(C(=O)c2ccc3c(c2)NC(=O)CO3)C1 (stereo not given),-3.38,2.7,-9.28,-2.15,4.43,-1.2,14.1,-3.11,6.4,16.1,-9.9
O=C(O)c1nnn(-c2ccc(OC(F)(F)F)cc2)c1-c1ccncc1,-2.53,21.1,-1.66,-2.5,3.8,3.55,20.4,2.21,3.19,15.6,41.3
CC(NC(=O)Nc1cccnc1N1CCCC1)c1nncn1C (stereo not given),-3.96,5.41,-24,2.82,7.45,-2.81,-0.901,23.6,5.42,16.1,-9.41
Cn1ccnc1CN1C[C@@H](CN2CCC(CO)CC2)[C@@H](CO)C1,-7.42,5.41,-7.54,7.63,6.37,-1.43,17.4,7.57,1.59,14.6,-5.25
O=C(Nc1cccc(CN2CCOC2=O)c1)N1CCOCC1,-1.28,1.39,-4.85,-10.5,-4.76,3.09,12.6,2.75,2.1,7.69,-2.72
CN(Cc1cc2c(cc1OC(F)F)OCO2)Cc1nccn1C,-4.78,2.7,-4.36,4,1.27,-0.744,5.58,0.0596,3.23,6.17,-1.72
Cc1ccccc1CN1CCCN(C2CCOC2=O)CC1 (stereo not given),-1.89,-18.9,-9.35,10.9,-3.3,1.2,10.4,0.38,2.46,3.7,1.51
O=C(c1ccc(-n2ccnc2)nc1)N1CCCC(n2cccn2)C1 (stereo not given),-0.548,7.89,-2.37,3.05,-2.63,7.28,-0.501,15.7,5.39,9.76,0.587
CCN1CC(C(=O)NC(C)(C)CC(C)(C)C)CC1=O (stereo not given),-3.13,10.8,-0.778,22.8,4.4,21.1,5.06,-0.424,5.38,8.64,-10.2
COC(=O)c1ccc(N2CCN(C(=O)c3cnn(C)c3)C(C)C2)cc1 (stereo not given),-5.55,17.7,-10.6,11.1,6.14,-1.52,11.9,9.04,2.46,13.9,-12.4
CN1CCN(C2CCN(CC(=O)NCC(F)(F)F)CC2)C1=O,-6.45,15.2,-9.09,10.9,7.46,-3.8,5.32,-11.8,3.45,13.9,-3.32
O=C(c1cscn1)N1C[C@@H]2[C@@H](C1)OCC(=O)N2CC1CCCC1,-1.51,-54.5,1.15,6.36,-5.01,-8.28,16.5,0.71,-87.1,-147,-3.29
COc1cccc2c1ccn2CC(=O)N[C@@H](CCSC)C(=O)O,1.36,-1.33,-55.8,3.95,-0.197,-7.57,11.5,-11.4,4.23,-30.8,-0.515
CN(Cc1ccccc1Br)C(=O)Cn1nc(-c2ccc(F)cc2)oc1=O,2.65,-5.26,0.817,-11.8,-6.33,10.7,10.8,10,-24.5,-28.6,-1.2
CCCS(=O)(=O)N1CCC2(CC1)CN(c1ccccn1)CCO2,-4.44,4,-4.84,-5.06,-11,-11.8,11.8,-5.14,0,-2.56,-7.42
Cc1cc2c(=O)n3c(nc2s1)CCN(Cc1cnn(C)c1C)CC3,-4.39,9.46,12.6,-0.402,-4.74,2.09,8.58,7.67,5.38,9.09,-8.69
COc1ccc(-n2nnc(C(=O)NC(C)C)c2C2CC2)cc1,-1.4,1.39,-9.18,9.95,4.96,15,4.21,9.68,0,0,-0.372
CCc1nc(CN2CCN(C(=O)CCc3ccccc3)CC2)cs1,-6.36,19,-2.93,5.39,-1.95,2.8,16.5,3.67,-1.04,17.7,-23.8
